# Compound activity: PubChem, several laboratories
# TNF death inh: inhibitors of TNF-alpha triggered necroptosis, primary screen, cell-based, Jurkat FADD-/-, single concentration; Jurkat FADD-/- TNF necroptosis rescue, ATP luminescence, 24 h; 0 = TNF only, 100 = no-TNF cells; activation (protection from cell death), % at 10 µM; hit rate 0.068% among 220,000; AID 463075, 2010;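 active = activation, meaning protection from cell death, of at least 50% relative to plate controls; inactive = activation below 50%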;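 also: necroptosis triggered by 40 ng/mL TNF-alpha added together with compound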
# L929 necroptosis: inhibitors of zVAD-triggered necroptosis, primary screen, L929 cells; L929 zVAD necroptosis rescue, ATP luminescence, 24 h; with zVAD 60 µM; viability rescue, % at 10 µM; hit rate 0.38% among 220,000; AID 1377, 2008;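 active = activation, scaled between plate controls, above about 75%, limit read from the data; inactive = activation under that limit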;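 also: 0% = zVAD with DMSO and 100% = DMSO alone without zVAD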
# HSF1 activator: HSF-1 activators, primary screen, NIH3T3-HGL cells, MG132 stress, luminescence, single point | NIH3T3-HGL HSF-1 luciferase reporter, 8 h; 100% = twice DMSO control signal | activation, % at 9 µM | hit rate 1.7% among 300,000;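 active = mean replicate activation of at least 50% with a set share of replicates each reaching 50%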;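 also: 0% = median of the neutral control wells and 100% = twice that signal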
# Hsp70 activator: Hsp70 transcriptional activators, primary screen, cell-based, HeLa, Hsp70 promoter luciferase, luminescence, 10 µM. HeLa Hsp70 promoter luciferase reporter; scaled: vehicle 0, proteasome-inhibitor control 100%. activation, % at 10 µM. hit rate 0.04% among 200,000. AID 1203, 2008;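 active = activation above the mean across all tested compounds plus 3 SD, cutoff set per campaign, cut at about 5.5% in these data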;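 also: 100% = MG132 at 30 µM as the positive control and 0% = DMSO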
# * hit, by the source's call; x = no result shown. In the library only some 1.9% were active in any assay of this set; here they are far more common.
SMILES,TNF death inh,L929 necroptosis,HSF1 activator,Hsp70 activator
COC(=O)C(C)N(C(=O)c1ccc(C(=O)c2ccccc2)cc1)c1c(C)cccc1C (centres undefined),0,-1,65*,-1
O=C(Nc1ccc2oc(-c3ccccc3)nc2c1)c1cccs1,2,0,93*,0
COc1ccc(N(C(C)C(=O)N/N=C/c2ccc(OCC(C)C)cc2)S(C)(=O)=O)cc1 (centres undefined),-1,3,-3,0
Cc1ccc(OCC(=O)N2CCc3ccccc32)cc1,2,0,67*,2
Cc1nc2ccccc2n1/N=C/c1ccc([N+](=O)[O-])o1,-22,37,77*,0
COc1ccccc1NC(=O)Nc1ccncc1,-2,1,-2,0
CS(=O)(=O)N1N=C(c2ccc(Br)cc2)CC1c1ccc2c(c1)OCO2 (centres undefined),-7,0,77*,0
CN1CCN(NC(=O)/C=C/c2ccc(C(C)(C)C)cc2)CC1,x,x,10,x
COC(=O)c1sc(-c2ccc(Cl)cc2)cc1NC(=O)/C=C/C(=O)O,-3,-1,66*,x
CCc1nc2c(sc3nc4c(cc32)COC(C)(C)C4)c(=O)n1CCN(CC)CC,0,1,8,0
COc1ccc(OC)c(N(C)S(=O)(=O)c2cc3c(cc2C)NC(=O)CO3)c1,x,x,-11,x
Cc1ccc(CN2CCNC(=O)C2CC(=O)NCCCn2ncc3ccccc32)o1 (centres undefined),-2,-1,x,0
CC(C)(C)c1ccc(/C=N/Nc2nncn2N)cc1,x,x,16,x
CCc1ccc(C2CC(=O)N(c3cccc(F)c3)C3=C2C(=O)OC3)cc1 (centres undefined),0,2,1,0
CCc1nnc(NS(=O)(=O)c2ccc(NC(=O)Nc3ccc(OC)cc3)cc2)s1,x,x,8,x
O=C(N/N=C/c1cccnc1)c1cccc(Cl)c1,x,x,3,x
CCc1ccc2c(c1)C1(C(=O)N2)N2CCCC2C(C(=O)c2ccc3ccccc3c2)C12C(=O)Nc1ccccc12 (centres undefined),3,2,65*,0
CCN(C(=O)CN1C(=O)S/C(=C\C=C\c2ccccc2)C1=O)C1CCS(=O)(=O)C1 (centres undefined),x,x,86*,x
Brc1ccc(OCc2nnnn2-c2ccccc2)cc1,1,1,3,0
CCC(COC)NC(=O)CCc1nnc(Cc2cccc(C(F)(F)F)c2)o1 (centres undefined),0,1,54*,0
Clc1cnc(Nc2cccnc2)c(Cl)c1,x,x,-2,x
CCC1(c2ccc(Cl)cc2)NC(=S)N(c2ccccc2)N1 (centres undefined),1,0,70*,0
O=C(/C=C/c1cn(-c2ccccc2)nc1-c1cccnc1)N1CCCC1,-4,1,4,0
CCc1sc(C(=O)Nc2cccc(C(C)=O)c2)cc1C,1,44,32,0
Cc1ccc(CSc2nnc(SCC(=O)N/N=C/c3c(C)nn(-c4ccccc4)c3C)s2)cc1,3,0,65*,0
SMILES,TNF death inh,L929 necroptosis,HSF1 activator,Hsp70 activator
O=C(NC1CCCC1)c1cc2ccccc2o1,x,x,-3,x
O=C(NCC1CCCO1)c1ccc(NC(=O)c2cc(F)c(F)cc2Cl)cc1 (centres undefined),x,x,1,x
Nc1nonc1-n1nnc(C(=O)N/N=C/c2cccnc2)c1CSC1=NCCS1,4,2,96*,x
COc1ccccc1OCc1cc(C(=O)N2CCCC(OCc3cccnc3)C2)no1 (centres undefined),x,x,63*,x
Cc1ccc(N2CC(C(=O)Nc3ccc(S(=O)(=O)Nc4ncccn4)cc3)CC2=O)cc1C (centres undefined),x,x,7,x
COc1ccc(C2c3c(ncn(Cc4ccco4)c3=N)Oc3ccc4ccccc4c32)cc1 (centres undefined),-3,0,69*,0
CC(=O)N(C)c1ccc(NC(=O)Nc2ccc(Cl)cc2)cc1,x,x,19,x
c1ccc(-c2noc(COc3ccc4c(c3)OCO4)n2)cc1,-2,0,55*,0
CC(=O)OC(Cn1ccnc1)c1ccccc1 (centres undefined),-3,0,-10,0
CC1CCN(CCc2nc3cc(NC(=O)COc4ccc([N+](=O)[O-])cc4)ccc3n2C)CC1,x,x,9,x
CC(C)SC1=NC(C)(C)C=C(/C=C/c2c(Cl)cccc2Cl)N1,0,0,32,0
CC(Sc1ccc(Cl)cc1)C(=O)N(C)CC(=O)Nc1ccc(N2CCOCC2)cc1 (centres undefined),x,x,4,x
Cc1nn(-c2ccccc2)c(C)c1/C=N/NC(=O)CSc1nnc(SCc2ccccc2Cl)s1,2,x,68*,0
CC(=O)Nc1ccc2c(c1)nc(CCN1CCC(C)CC1)n2C,1,-1,-4,0
